Experimental data taken from PubChem BioAssay.
Active and inactive are the calls of the source.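 How the source made its calls, unless noted: active means fluorescence slope higher than the sample average by over 3 SD (cut at about -0.22 in these data, passing the limit was not always enough); inactive means the rest.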

Assays:
[1] = inhibitors of TNFa-induced NFkB p65 translocation, primary screen, imaging, HUVEC, MLSMR starter and 10KST1 sets (AID 438;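 active means inhibition above 20% together with a positive visual image hit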;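 further: compound added about 3h40 before a 20 min TNFalpha stimulation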;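 on inhibition: signal is the nuclear over cytoplasmic p65 intensity ratio per well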); settings: HUVEC TNFa-induced p65 nuclear translocation; cell count: measured here: nuclei count (cytotoxicity indicator), at 2.08 µM; inhibition: at 2 µM, stronger effect = higher value, 0% TNFa-plus-vehicle, 100% no-TNFa wells
[2] = inhibitors of mutant huntingtin aggregation, primary screen, imaging, exon1htt(103Q)mCFP cells, high-content imaging (AID 483;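 active means visual image review flags a hit and inhibition of aggregation exceeds 20%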;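 further: compound exposure lasted 3 days before fixation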;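 on nuclei count: percent of the per-plate median nuclei count of sample wells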); settings: exon1htt(103Q)mCFP cell line, aggregate imaging, at 2 µM; inhibition of aggregation: stronger effect = higher value; nuclei count: measured here: cell count, toxicity
[3] = inhibitors of E-selectin induction by TNFa, primary screen, imaging, HUVEC, immunofluorescence, MLSMR starter and 10KST1 sets (AID 487;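 active means visually confirmed hit in the image check and inhibition above 20%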;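 on inhibition: signal is fraction of cell area covered by stained E-selectin grains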;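 on nuclei count: 100% = median nuclei count of all wells on the same plate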); settings: HUVEC TNFalpha-induced E-selectin immunofluorescence imaging, at 2 µM; inhibition: stronger effect = higher value; nuclei count: measured here: cell number, toxicity
[4] = biological target: Voltage-gated potassium channel subunit beta-2 (Rattus norvegicus) (UniProt P62483); test: KvBeta enzyme negative modulators, primary screen, biochemical, NADPH fluorescence (AID 622); settings: recombinant KvBeta, 4-cyanobenzaldehyde reduction, at 10 µM, stronger effect = higher value;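 further: slope of raw intensity against log time taken from 70 to 1610 s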
Voltage-gated potassium channel subunit beta-2 (Rattus norvegicus), sequence (P62483 whole entry, looked up): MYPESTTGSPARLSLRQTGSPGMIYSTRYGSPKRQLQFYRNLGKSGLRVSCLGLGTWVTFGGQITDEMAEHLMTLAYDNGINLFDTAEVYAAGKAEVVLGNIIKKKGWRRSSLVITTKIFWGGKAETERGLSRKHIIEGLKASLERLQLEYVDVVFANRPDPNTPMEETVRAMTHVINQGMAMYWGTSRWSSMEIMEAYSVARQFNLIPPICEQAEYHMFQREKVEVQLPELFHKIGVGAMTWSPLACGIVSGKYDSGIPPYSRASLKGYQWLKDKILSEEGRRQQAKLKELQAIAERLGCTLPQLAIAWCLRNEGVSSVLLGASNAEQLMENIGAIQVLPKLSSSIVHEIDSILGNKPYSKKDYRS

[5] = biological target: Voltage-gated potassium channel subunit beta-2 (Rattus norvegicus) (UniProt P62483); test: KvBeta positive modulators, primary screen, biochemical, NADPH fluorescence (AID 623;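 active means NADPH fluorescence slope more negative than the mean of all samples by about 3 SD, 99.7% confidence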;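 further: fluorescence intensity change per second fitted from 20 to 320 s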); settings: Recombinant KvBeta, NADPH fluorescence decrease slope, 10 min; at 10 µM; stronger effect = lower value
[6] = biological target: Alpha-2C adrenergic receptor (Homo sapiens) (UniProt P18825); test: modulators of alpha2C/GIRK thallium flux, primary screen, cell-based, HEK293 alpha2C/GIRK1/2 (AID 624;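 active means fluorescence slope after compound addition differing from the mean of all screened samples at 99.7% confidence, in either direction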;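 further: slope of fluorescence ratio to pre-addition baseline per second over 15 to 24 s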); settings: thallium flux BTC fluorescence, at 10 µM, actives lie on both sides
Alpha-2C adrenergic receptor (Homo sapiens), sequence (P18825 whole entry, looked up): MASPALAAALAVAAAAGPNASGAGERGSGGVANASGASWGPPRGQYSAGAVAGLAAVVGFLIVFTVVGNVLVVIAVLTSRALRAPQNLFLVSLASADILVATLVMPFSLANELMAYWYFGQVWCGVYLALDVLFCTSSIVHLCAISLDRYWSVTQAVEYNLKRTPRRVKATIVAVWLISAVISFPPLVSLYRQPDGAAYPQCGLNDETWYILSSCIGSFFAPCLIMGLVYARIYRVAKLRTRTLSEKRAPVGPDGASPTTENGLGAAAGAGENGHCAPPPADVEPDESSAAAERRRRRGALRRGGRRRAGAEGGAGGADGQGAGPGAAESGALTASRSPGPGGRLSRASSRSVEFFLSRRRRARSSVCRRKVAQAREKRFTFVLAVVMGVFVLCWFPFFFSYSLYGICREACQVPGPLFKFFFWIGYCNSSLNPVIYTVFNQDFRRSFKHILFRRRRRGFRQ

[7] = inhibitors of Sendai virus-induced IRF3 signaling, primary screen, TLR/RLR signaling modifier project, cell-based, Sendai virus stimulus, luciferase, 10K MLSCN set (AID 602276;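 active means inhibition at or above 50% at 10 µM; inactive means inhibition below 50%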;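 further: firefly luciferase from ISG56 promoter only with Renilla not read in this screen; 0% = Sendai virus plus DMSO and 100% = medium plus DMSO without virus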); settings: HEK293 RL24 IRF3 luciferase reporter, at 10 µM, stronger effect = higher value
[8] = inhibitors of poly I:C-induced TLR3 signaling, primary screen, cell-based, poly I:C stimulus, luciferase, 10K MLSCN set (AID 602277;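 active means inhibition of the reporter signal at or above 50%; inactive means inhibition below 50%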); settings: HEK293-TLR3 RL24 IRF3 luciferase reporter, at 10 µM, stronger effect = higher value

SMILES | cell count [1] | inhibition [1] | inhibition of aggregation [2] | nuclei count [2] [%] | inhibition [3] | nuclei count [3] [%] | fluorescence slope [4] | NADPH fluorescence slope [5] | slope [6] | inhibition [7] | inhibition [8]
Cc1ccc(N2CCN(C(=S)c3ccc(N(C)C)cc3)CC2)cc1 | 411 | -38.4% (inactive) | -2.2% (inactive) | 85.8 | -90.7% (inactive) | 98.3 | -0.595 (inactive) | -2.7e-05 (inactive) | 0.00418 (inactive) | -12.6% (inactive) | -63.7% (inactive)
Cc1ccc(C(c2nnnn2CCC(C)C)N2CCN(C)CC2)cc1 (stereo not drawn) | 417 | 1% (inactive) | 8.9% (inactive) | 73.1 | -73.9% (inactive) | 108 | -0.598 (inactive) | -4.8e-05 (inactive) | 0.00252 (inactive) | 13.9% (inactive) | -3.3% (inactive)
Cc1ccc(CN2C(=O)CCC2C(=O)NC2CCCC2)cc1 (stereo not drawn) | 382 | 1.3% (inactive) | 6.6% (inactive) | 103 | -19% (inactive) | 111 | -0.589 (inactive) | -3.4e-05 (inactive) | 0.00496 (inactive) | 12.8% (inactive) | 21.8% (inactive)
S=c1[nH]nc(-c2ccco2)n1-c1cccc2ccccc12 | 390 | 1.5% (inactive) | -1.8% (inactive) | 111 | -181% (inactive) | 104 | -0.526 (inactive) | 3.2e-05 (inactive) | 0.00555 (inactive) | -23.7% (inactive) | -8.5% (inactive)
COC(=O)c1cc2oc(C)cc2n1CC(=O)Nc1ccc(C)c(C)c1 | 386 | 9.1% (inactive) | 6.1% (inactive) | 103 | -84.5% (inactive) | 115 | -0.337 (inactive) | -1.2e-05 (inactive) | 0.00552 (inactive) | -0.339% (inactive) | 4.84% (inactive)
COc1ccc(/C=N/n2cc(-c3ccc(OC)cc3)nc2N)cc1 | 351 | 10.9% (inactive) | 2.2% (inactive) | 107 | 6.3% (inactive) | 117 | -0.246 (inactive) | 1.1e-05 (inactive) | 0.00586 (inactive) | 8.24% (inactive) | 2.92% (inactive)
CCOC(=O)Cc1nnc(NC(=O)c2ccccc2OCC)s1 | 583 | 12.6% (inactive) | 5.3% (inactive) | 102 | -43.9% (inactive) | 123 | -0.448 (inactive) | -0.000111 (inactive) | 0.005 (inactive) | 4.48% (inactive) | 4.72% (inactive)
CCOC(=O)C1CSC(CC(=O)Nc2ccc(Cl)cc2)C(=O)N1 (stereo not drawn) | 704 | 3.9% (inactive) | 7.4% (inactive) | 103 | -56.7% (inactive) | 132 | -0.325 (inactive) | -4.9e-05 (inactive) | 0.00513 (inactive) | -5.63% (inactive) | 1.5% (inactive)
CCCSCCCNC(=O)Cn1cc2c(n1)CCC(C)C2 (stereo not drawn) | 652 | -3.3% (inactive) | 3.5% (inactive) | 92 | 21.4% (inactive) | 103 | -0.615 (inactive) | -2.5e-05 (inactive) | 0.00719 (inactive) | -8.61% (inactive) | 10.5% (inactive)
CC1(C)CC(=O)CC(=Nc2ccc(C(=O)O)cc2)C1 | 487 | 4.2% (inactive) | 10.3% (inactive) | 89.1 | 2.7% (inactive) | 112 | -0.497 (inactive) | -5.1e-05 (inactive) | 0.0073 (inactive) | 6.49% (inactive) | 42.2% (inactive)
Cc1ccc(NC(=O)C2CCCN(S(=O)(=O)c3cnc[nH]3)C2)cc1F (stereo not drawn) | 521 | 0.9% (inactive) | 7.3% (inactive) | 99.9 | -108% (inactive) | 126 | -0.521 (inactive) | -4.2e-05 (inactive) | 0.00688 (inactive) | 22.4% (inactive) | 21.8% (inactive)
COC(=O)[C@H](C)NC(=O)NCc1ccc(F)cc1 | 589 | -23.8% (inactive) | 24.3% (inactive) | 100 | -131% (inactive) | 96.1 | -0.622 (inactive) | -1.3e-05 (inactive) | 0.00843 (inactive) | 6.37% (inactive) | -35.7% (inactive)
CCCCC(CC)CNC(=O)C1CCCN(S(=O)(=O)c2cnc[nH]2)C1 (stereo not drawn) | 565 | 8.7% (inactive) | 2.1% (inactive) | 75.2 | 0.3% (inactive) | 104 | -0.491 (inactive) | -1.6e-05 (inactive) | 0.00613 (inactive) | 10.8% (inactive) | 15.8% (inactive)
COCCn1nnnc1C(c1ccccc1OC)N1CCc2ccccc2C1 (stereo not drawn) | 511 | -3.6% (inactive) | 37.6% (inactive) | 105 | -89.6% (inactive) | 96.1 | -0.322 (inactive) | -5e-05 (inactive) | 0.00407 (inactive) | 16.5% (inactive) | 32.8% (inactive)
O=C(NCc1cccs1)C1CCN(S(=O)(=O)c2cccs2)CC1 | 353 | 4.5% (inactive) | 0.9% (inactive) | 99.2 | -13.4% (inactive) | 120 | -0.619 (inactive) | -1.4e-05 (inactive) | 0.00617 (inactive) | 7.22% (inactive) | 15% (inactive)
CCOC(=O)N1CCC2(O)CCCCC2C1c1ccc(F)cc1 (stereo not drawn) | 450 | -1.7% (inactive) | -11.2% (inactive) | 108 | -73.3% (inactive) | 109 | -0.439 (inactive) | 1.9e-05 (inactive) | 0.00629 (inactive) | 14.6% (inactive) | 22.6% (inactive)
CC(C)Oc1cc2oc(=O)c3c(c2cc1Cl)CCC3 | 385 | 0.8% (inactive) | -21.6% (inactive) | 56.6 | -10.2% (inactive) | 96.1 | -0.445 (inactive) | 2.2e-05 (inactive) | 0.00687 (inactive) | -1.44% (inactive) | -17.4% (inactive)
COc1ccccc1NC(=O)c1cc2n(n1)C(C(F)(F)F)CC(c1ccc3c(c1)OCO3)N2 (stereo not drawn) | 479 | 2.4% (inactive) | 5.1% (inactive) | 109 | -14.9% (inactive) | 110 | -0.629 (inactive) | 6.1e-06 (inactive) | 0.00604 (inactive) | -5.6% (inactive) | -16.2% (inactive)
Cn1c(SCc2nnc3n2CCCCC3)nc2ccccc21 | 252 | -15.3% (inactive) | -3.3% (inactive) | 94.7 | -94.2% (inactive) | 127 | -0.433 (inactive) | -2.7e-05 (inactive) | 0.00588 (inactive) | 14% (inactive) | 20% (inactive)
O=C(c1ccc(COc2c(F)c(F)c(F)c(F)c2F)o1)N1CCOCC1 | 701 | 2.8% (inactive) | 26.7% (inactive) | 79.8 | -25% (inactive) | 105 | -0.58 (inactive) | -3.8e-05 (inactive) | 0.0055 (inactive) | 10.5% (inactive) | 33.9% (inactive)
COc1cccc(NC(=O)N2CCN(C(=O)C(Cc3ccc(OC)c(OC)c3)NC(C)=O)CC2)c1 (stereo not drawn) | 364 | -0.5% (inactive) | -4% (inactive) | 107 | -47.6% (inactive) | 99.9 | -0.355 (inactive) | -3.6e-05 (inactive) | 0.00701 (inactive) | 12.1% (inactive) | 22.8% (inactive)
COc1ccc(-n2c(=O)c3c4c(sc3n3cnnc23)CC(C)CC4)cc1 (stereo not drawn) | 370 | 0.2% (inactive) | -5.1% (inactive) | 80.3 | -108% (inactive) | 116 | -0.46 (inactive) | -4.9e-05 (inactive) | 0.00768 (inactive) | 23.9% (inactive) | 2.31% (inactive)
Cc1ccc(C(c2sc3ncnn3c2O)N2CC(C)CC(C)C2)cc1 (stereo not drawn) | 628 | -2.4% (inactive) | 14.8% (inactive) | 80.8 | -22.9% (inactive) | 101 | -0.58 (inactive) | -5.6e-05 (inactive) | 0.00795 (inactive) | 10.9% (inactive) | 35.9% (inactive)
Cn1c(=O)[nH]c(=O)c2c1nc(NCCCn1ccnc1)n2Cc1cccc(Br)c1 | 663 | -12.9% (inactive) | 8.6% (inactive) | 68.9 | -53.6% (inactive) | 112 | -0.403 (inactive) | -2.8e-05 (inactive) | 0.006 (inactive) | 16.8% (inactive) | 26.1% (inactive)
COc1ccc(OC)c(C2C(C(=O)Nc3cccnc3)=C(C)NC3=C2C(=O)CCC3)c1 (stereo not drawn) | 353 | -7% (inactive) | 2.3% (inactive) | 103 | -64% (inactive) | 131 | -0.379 (inactive) | 2.2e-05 (inactive) | 0.00554 (inactive) | 3.04% (inactive) | 25% (inactive)
C=CCn1c(=O)c(C(=O)Nc2ccccc2C(=O)OCC)c(O)c2ccccc21 | 495 | -5.5% (inactive) | -15.6% (inactive) | 120 | -23.1% (inactive) | 122 | -0.422 (inactive) | -4.7e-05 (inactive) | 0.00716 (inactive) | 16.9% (inactive) | 14.7% (inactive)
COc1cccc(-c2nc(CS(=O)(=O)CC(=O)N3CCN(c4ccccn4)CC3)c(C)o2)c1 | 752 | -4.4% (inactive) | 2.6% (inactive) | 115 | -72.1% (inactive) | 114 | -0.506 (inactive) | -1.1e-05 (inactive) | 0.00682 (inactive) | 6.91% (inactive) | -1.07% (inactive)
COc1cccc(N2CCN(CC(=O)Nc3nnc(-c4ccccc4)s3)CC2)c1 | 417 | 0.2% (inactive) | 2.3% (inactive) | 105 | -120% (inactive) | 118 | -0.472 (inactive) | 8.2e-07 (inactive) | 0.00594 (inactive) | 16% (inactive) | 22% (inactive)
